HCMV antiviral: qHTS Assay for inhibitors of the human cytomegalovirus (HCMV); activity change, negative = inhibition, % at 57.5 µM; HFF cells, HCMV-luciferase reporter, 72 h; hits give low values; AID 1259415, 2018; 4.5% of 410,000 active; in the data active = activity change below about -60%; inconclusive = no clear call, values can overlap the other calls; inactive = above about -39%
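After 16 h attachment at 37C, HFF cells received test compound and HCMV-luciferase (1 PFU/cell); reporter luminescence read 72 h later, data normalized against buffer-only and known inhibitor Salinomycin.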
HCV inhibitor: qHTS Assay for Inhibitors of Hepatitis C Virus (HCV). 3.4% of 340,000 active. Huh7.5.1 HCVcc-Cre infection, luciferase reporter, 44 h. AID 651820, 2012. Potency, µM (series often up to 41.8 µM), for the others: at the top dose activity change, negative = inhibition, usual class: inhibitors; note: potency is the fitted concentration of half-maximal effect
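1,000 cells/well; 4 h culture; + compound; + HCVcc-Cre (~0.5 moi); 44 h; luciferase substrate, RT 15 min; read 15 sec.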
Vaccinia mCherry: qHTS for Stage-Specific Inhibitors of Vaccinia Orthopoxvirus: mCherry Reporter Primary qHTS. Vaccinia virus mCherry reporter infection, fluorescence. AID 720579, 2013. 0.63% of 310,000 active. Potency, µM (top dose mostly 36.5 µM), for the others: top-dose activity change, negative = inhibition, usual class: inhibitors; calls by dose curve; tested in A549 cells; note: potency is the fitted concentration of half-maximal effect; nearly all actives have a fitted effect of over 35% in size
FMDV antiviral: High Throughput Screening for Foot and Mouth Disease Virus Antivirals. FMDV antiviral cell-based qHTS. Potency, µM (series often up to 57.9 µM), without a hit: top-dose activity change, negative = inhibition, actives largely listed as inhibitors. 1.2% of 410,000 active. AID 1159524, 2015; calls by dose curve; tested in HEK293T cells; note: read-out not given here; potency is the fitted concentration of half-maximal effect; nearly all actives have a fitted effect of over 45% in size
Sm TGR block: qHTS Assay for the Inhibitors of Schistosoma Mansoni Peroxiredoxins; Schistosoma mansoni thioredoxin glutathione reductase (TGR), Q962Y6; purified TGR, DTNB reduction, TNB absorbance 405 nm; Potency, µM (titrated, usually from 114 µM), without a hit: at the top dose activity change, negative = inhibition, usual class: inhibitors; 3% of 360,000 active; AID 485364, 2010; note: potency is the fitted concentration of half-maximal effect; nearly all actives have a fitted effect of over 60% in size
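Kinetic colorimetric format: TGR-catalysed, NADPH-driven DTNB reduction monitored via TNB absorbance. Enzyme dispensed at 20 nM; compound exposure 15 min at room temperature before reaction start.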
VACV Venus inh: qHTS for Stage-Specific Inhibitors of Vaccinia Orthopoxvirus: Venus Reporter Primary qHTS | Vaccinia virus Venus reporter expression, fluorescence | Potency, µM (titrated, usually from 36.5 µM), inactives show at the top dose activity change, negative = inhibition, usual class: inhibitors | 0.46% of 330,000 active | AID 720580, 2013; calls by dose curve; tested in A549 cells; note: potency is the fitted concentration of half-maximal effect; nearly all actives have a fitted effect of over 30% in size
Starred values were filed as active, the others as inactive; i = inactive; ? = inconclusive; nt = no result shown; [ ] = another dose, or the depositor's remark. Only some compounds are listed: those with a hit (about 9.3% of all), similar ones and a draw of the others. Unless noted, calls come from the whole dose curve; as a rule, active = well fitted curve in the direction sought with a large enough effect; inconclusive = small, poorly fitted or top-dose-only effect, or another doubt; inactive = no such curve, though single readings can be large; an effect the other way counts as inactive or inconclusive. % is set by controls: 0 for no effect and ±100 for the full control effect.

SMILES | HCMV antiviral | HCV inhibitor | Vaccinia mCherry | FMDV antiviral | Sm TGR block | VACV Venus inh
CC(=O)c1cccc(NC(=O)c2ccc3c(=O)n4c(nc3c2)CCCCC4)c1 | ? | ? | -2.0% | 1.6% | -2.4% | -3.3%
CC(=O)Nc1ccc(C(=O)COC(=O)C2CC2C)c(F)c1 (stereo not drawn) | 1.7 | 12.6µM* | -25.7% | -16.0% | 4.7% | -8.5%
Cc1cc(OC(=O)c2ccco2)c2c3c(c(=O)oc2c1)CCCC3 | -66.7* | ? | i | ? | 7.2% | 11.7%
CC[n+]1c(/C=C(/C)SC)sc2ccccc21 | 32.4 | ? | -7.5% | -21.8% | -15.2% | -6.0%
O=C(Nc1nccs1)c1ccc(S(=O)(=O)NCC2CCCCC2)cc1 | -82.5* | nt | ? | 18.4% | 3.6% | ?
COc1ccc(OC)c(S(=O)(=O)N2CCC(C(=O)N3CCCC3)CC2)c1 | -9.6 | -7.0% | -13.6% | -5.4% | -2.8% | -11.7%
CCCCn1c(SCC(=O)Nc2cc(NC(=O)c3ccco3)ccc2C)nc2ccccc2c1=O | -76.0* | ? | nt | -11.7% | ? | nt
COc1ccc(C(=O)NC(=S)Nc2ccc(S(=O)(=O)Nc3cc(OC)ncn3)cc2)cc1 | -17.0 | ? | -10.1% | 31.3% | 20µM* | -14.2%
O=C(N/N=C/c1sc2ccccc2c1O)c1ccccc1 | nt | 4.47µM* | 10µM* | -2.6% | -19.7% | -23.3%
Cc1ccc(C(=O)OCn2ncc(Cl)c(Cl)c2=O)cc1 | -102.0* | 2.51µM* | nt | 15.8µM* | 3.98µM* | nt
COCCNC(=O)/C(C#N)=C/c1ccc(C)o1 | -25.4 | 17.3% | -2.4% | 12.6% | -23.9% | -8.8%
CC1S/C(=N/N=C/c2ccco2)N(Cc2ccccc2)C1=O (stereo not drawn) | -10.3 | -8.8% | nt | 34.3% | 35.5µM* | nt
CC1Sc2ccc(S(=O)(=O)N3CCN(c4ccccc4)CC3)cc2NC1=O (stereo not drawn) | ? | ? | nt | ? | 3.7% | nt
O=C(Nc1ccc(NC(=S)NC(=O)C(c2ccccc2)c2ccccc2)cc1)c1ccccc1 | -65.7* | ? | ? | ? | nt | ?
CCOC(=O)C1=C(c2ccccc2)Nc2ncnn2C1c1ccccn1 (stereo not drawn) | -14.7 | 1.4% | -3.3% | 4.1% | -2.9% | -9.5%
Cc1ccccc1OCCOC(=O)c1cc(S(=O)(=O)N2CCCCC2)ccc1N1CCOCC1 | -38.1 | 11.2µM* | ? | ? | -14.2% | ?
COC(=O)C1=C(C)N(Cc2ccco2)C(=O)N[C@@H]1c1ccccc1 | -3.8 | -58.7% | i | -21.7% | 35.5µM* | -19.8%
COC(=O)C1C(c2ccc(C)cc2)CC2CCC1N2C (stereo not drawn) | -29.8 | nt | nt | nt | nt | nt
CCN(CC)CCOC(=O)c1ccc(N/C=C(/C#N)c2nc(-c3cc4ccccc4oc3=O)cs2)cc1 | -1.8 | 3.2% | i | 7.9% | ? | -10.9%
O=C(c1cc2ccccc2o1)N1CCN(Cc2ccc3c(c2)OCO3)CC1 | ? | ? | nt | -16.6% | 6.9% | nt
O=C1CC(N2CCOCC2)C(=O)N1Cc1ccc(N2CCCC2=O)cc1 (stereo not drawn) | 48.8 | 5.7% | i | 4.7% | -1.4%[11.4 µM] | -13.7%
CN(c1ccc(C(=O)Nc2nccs2)cc1)S(=O)(=O)c1ccccc1 | ? | ? | nt | ? | 4.4% | nt
COc1ccc2c(c1)C(=NNc1ccc(C(=O)O)cc1)c1cc(OC)ccc1-2 | -6.9 | 14.1µM* | ? | -17.0% | -9.9% | ?
COCCCn1c(SCC(=O)Nc2ccc(C)cc2)nc2ccccc2c1=O | -71.2* | 3.8% | i | 0.8% | 8.0% | 1.5%
O=C(NNC(=O)c1cccnc1)c1ccncc1 | 28.7 | 11.2% | -20.9% | -2.2% | 2.5% | -3.6%

Screening data (PubChem)
